The source of these data is PubChem BioAssay.

The source made the active and inactive calls.

The test system of experiment [1] is Plasmodium falciparum Sir2 (PF13_0152, Sir2A). Nature of the experiment: Plasmodium falciparum Sir2A binding compounds – biochemical, small-molecule microarray, 635 nm fluorescence, primary screen (AID 1098).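 Note: score merges spot fluorescence intensity with its signal-to-noise ratio.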 As to conditions: fluorescence 635 nm, higher = more signal.
Experiment [2] is described as follows: probe aDKK1 binding to arrayed compounds – biochemical, biotinylated probe, 635/667 nm fluorescence, primary screen (AID 1099).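 Note: score merges 667nm spot fluorescence with signal to noise across triplicate slides; reference of the scale not given here.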 To be noted: small-molecule microarray, higher = more signal.
The nature of experiment [3]: probe aCHRDL2 binding to arrayed compounds – biochemical, biotinylated probe, 635/667 nm fluorescence, primary screen (AID 1100). To be noted: small-molecule microarray, higher = more signal.
The nature of experiment [4]: change in splice reporter luminescence, either direction, cell-based, HEK293, spliceosome inhibition project, primary screen (AID 1101).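 Note: HEK293 cells carrying a splicing-competent luciferase reporter gene; test concentration not given here.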 To be noted: HEK293 splicing luciferase reporter, 24 h, higher = more signal, called active from +8 up or from −8 down.
In experiment [5] the target is Fibroblast growth factor 10 (Homo sapiens) (UniProt O15520). The experiment can be described thus: compounds binding fibroblast growth factor 10 – biochemical, small-molecule microarray, 635 nm fluorescence, primary screen (AID 1102). To be noted: FGF10 binding, fluorescence 635 nm, higher = more signal.
Chain of Fibroblast growth factor 10 (Homo sapiens) (O15520 whole entry, looked up): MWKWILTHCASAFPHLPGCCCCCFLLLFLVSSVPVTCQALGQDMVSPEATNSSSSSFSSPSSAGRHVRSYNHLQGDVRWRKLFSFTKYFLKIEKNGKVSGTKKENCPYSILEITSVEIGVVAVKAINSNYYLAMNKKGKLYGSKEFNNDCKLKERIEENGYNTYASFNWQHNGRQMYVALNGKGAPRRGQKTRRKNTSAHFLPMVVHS
The subject of experiment [6] is glycogen synthase kinase-3 (GSK3A per assay name; protocol says GSK3B). The experiment can be described thus: compounds binding glycogen synthase kinase-3 – biochemical, small-molecule microarray, 635 nm fluorescence, GSK3A, primary screen (AID 1103). Note: the record names both GSK3A and GSK3B. As to conditions: fluorescence 635 nm, higher = more signal.
The target in experiment [7] is Epidermal growth factor receptor (Homo sapiens) (UniProt P00533). Nature of the experiment: compounds binding epidermal growth factor receptor – biochemical, small-molecule microarray, 635 nm fluorescence, primary screen (AID 1104).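 Note: score merges 667 nm emission intensity with spot signal to noise over triplicate slides.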 To be noted: EGFR binding, higher = more signal.
Chain of Epidermal growth factor receptor (Homo sapiens) (P00533 whole entry, looked up): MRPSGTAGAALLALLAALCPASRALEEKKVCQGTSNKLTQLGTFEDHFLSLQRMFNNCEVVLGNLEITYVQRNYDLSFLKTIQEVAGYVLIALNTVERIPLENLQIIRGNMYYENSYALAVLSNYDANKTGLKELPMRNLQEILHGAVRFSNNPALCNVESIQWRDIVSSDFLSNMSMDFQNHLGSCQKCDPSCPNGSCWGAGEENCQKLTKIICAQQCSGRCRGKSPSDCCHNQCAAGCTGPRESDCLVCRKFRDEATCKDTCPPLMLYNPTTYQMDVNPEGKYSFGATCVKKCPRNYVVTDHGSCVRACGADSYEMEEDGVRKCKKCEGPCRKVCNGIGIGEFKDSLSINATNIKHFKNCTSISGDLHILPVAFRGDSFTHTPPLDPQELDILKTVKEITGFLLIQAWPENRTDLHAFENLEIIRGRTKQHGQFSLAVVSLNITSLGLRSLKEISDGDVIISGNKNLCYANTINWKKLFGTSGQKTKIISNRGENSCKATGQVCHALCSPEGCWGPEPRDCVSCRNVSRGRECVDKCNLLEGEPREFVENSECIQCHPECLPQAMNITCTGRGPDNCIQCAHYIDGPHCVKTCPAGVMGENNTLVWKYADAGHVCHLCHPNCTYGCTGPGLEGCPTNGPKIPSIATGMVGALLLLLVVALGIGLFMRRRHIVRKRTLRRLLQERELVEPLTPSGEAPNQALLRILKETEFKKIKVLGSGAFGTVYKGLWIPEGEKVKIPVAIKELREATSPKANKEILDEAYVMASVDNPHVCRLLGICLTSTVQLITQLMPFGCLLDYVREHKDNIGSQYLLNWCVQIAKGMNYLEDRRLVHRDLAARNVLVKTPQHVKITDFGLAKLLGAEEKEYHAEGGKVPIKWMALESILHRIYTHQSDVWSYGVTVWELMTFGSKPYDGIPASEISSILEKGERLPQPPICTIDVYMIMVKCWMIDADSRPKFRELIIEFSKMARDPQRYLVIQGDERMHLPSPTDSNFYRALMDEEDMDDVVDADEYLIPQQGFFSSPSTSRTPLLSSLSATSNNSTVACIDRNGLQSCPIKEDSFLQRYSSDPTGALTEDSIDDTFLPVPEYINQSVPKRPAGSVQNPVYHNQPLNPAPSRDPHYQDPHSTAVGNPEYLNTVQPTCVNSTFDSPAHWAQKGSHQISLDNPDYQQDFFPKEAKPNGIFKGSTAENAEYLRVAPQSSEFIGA
In experiment [8] the target is Follistatin-related protein 3 (Homo sapiens) (UniProt O95633). Nature of the experiment: compounds binding follistatin-related protein 3 – biochemical, small-molecule microarray, 635 nm fluorescence, primary screen (AID 1105).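 Note: score merges emission near 667 nm and signal to noise per printed spot across three slides.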 To be noted: FSTL3 binding, higher = more signal.
Chain of Follistatin-related protein 3 (Homo sapiens) (O95633 whole entry, looked up): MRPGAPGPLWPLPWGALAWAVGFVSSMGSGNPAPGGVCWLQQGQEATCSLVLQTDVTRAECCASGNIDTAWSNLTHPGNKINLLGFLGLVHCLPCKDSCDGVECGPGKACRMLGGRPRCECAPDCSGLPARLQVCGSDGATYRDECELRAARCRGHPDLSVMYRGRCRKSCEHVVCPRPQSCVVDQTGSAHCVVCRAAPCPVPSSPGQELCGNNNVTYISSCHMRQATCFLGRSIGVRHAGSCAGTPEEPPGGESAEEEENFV
In experiment [9] the target is Dickkopf-related protein 1 (Homo sapiens) (UniProt O94907). The experiment can be described thus: small molecules binding DKK1 protein – biochemical, small-molecule microarray, 635 nm fluorescence scan, primary screen (AID 1106).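 Note: score merges emission near 667 nm with signal to noise over three replicate slides.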 As to conditions: higher = more signal.
Chain of Dickkopf-related protein 1 (Homo sapiens) (O94907 whole entry, looked up): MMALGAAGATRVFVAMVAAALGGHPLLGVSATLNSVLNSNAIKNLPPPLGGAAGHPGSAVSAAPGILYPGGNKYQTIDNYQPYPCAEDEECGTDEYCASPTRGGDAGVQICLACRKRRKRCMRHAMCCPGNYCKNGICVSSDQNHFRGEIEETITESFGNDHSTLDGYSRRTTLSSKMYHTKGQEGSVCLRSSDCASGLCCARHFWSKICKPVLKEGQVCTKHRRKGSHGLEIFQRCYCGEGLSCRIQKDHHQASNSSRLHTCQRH
Experiment [10] relates to Inhibin beta A chain (activin A). Nature of the experiment: small molecules binding activin A – biochemical, small-molecule microarray, 635 nm fluorescence scan, primary screen (AID 1107).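 Note: mouse activin A protein probed at 4.33 µg/mL on printed slides; score merges bound-protein fluorescence near 667 nm with spot signal-to-noise.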 As to conditions: INHBA, higher = more signal.

Take `C[C@@H]1ON(c2cccc(C(=O)OC(C)(C)C)c2)[C@H](c2ccc(Br)cc2)[C@H]1C(=O)N1C(=O)OC[C@H]1Cc1ccccc1`: the composite z-score is 0.801 in [1]; -0.155 in experiment [2]; -0.319 in experiment [3]; 1.15 in [5]; 0.962 in experiment [6]; 0.51 in experiment [7]. The figures for the composite z-score in experiment [8], in experiment [9] and in experiment [10] were 1.03, 0.693 and 0.272, respectively. Besides, in experiment [4], the z-score was -0.0916 (inactive).

On to `CC1CC/C=C\[C@H]2OC34C=CCN(c5ccc(Cl)cc5)C(=O)[C@H]3N(CCO)C(=O)[C@]4(C)C2C(=O)O1` (stereo not given in full), for which the composite z-score in experiment [1] was 0.111; in experiment [2], -0.197; in experiment [3], 0.693; in [5] it was -0.379; in experiment [6], -0.15; in experiment [7] it was -0.483. For the same compound, the composite z-score was -0.646 in [8], -1.46 in experiment [9] and 1.27 in experiment [10]. Besides, the z-score in experiment [4] is 0.568 (inactive).

Turning to `CCOC1=C2C(CN(S(=O)(=O)c3ccc(C)cc3)C2c2ccc(C)cc2)C2C(=O)N(c3ccccc3)C(=O)C2C1` (stereo not given), the composite z-score in experiment [1] turned out to be 0.9; in experiment [2] it was 0.0373; in experiment [3] it was 0.267; in experiment [5], 1.25; in experiment [6] it was 0.36; in experiment [7], 0.171. In addition, the composite z-score in experiment [8] is 0.782; in experiment [9], 0.207; in [10] it was 0.809. In addition, the z-score in experiment [4] is -0.113 (inactive).

Turning to `O=C1OCCC/C=C\[C@H]2OC34C=CCN(CCN5CCOCC5)C(=O)[C@H]3N(CCCO)C(=O)[C@@H]4C12` (stereo not given in full), the composite z-score in experiment [1] is 1.37; in experiment [2] it was -0.199; in [3] it was 0.0663; in experiment [5] it was 0.0487; in experiment [6] it was -0.0632; in experiment [7], -0.708. Also, the composite z-score in [8] is -0.621; in experiment [9], -0.298; in experiment [10], 0.576. In [4], the z-score is 0.106 (inactive).

For `C=CCOC(=O)[C@H]1[C@@H]2C(=O)O[C@@H](c3ccccc3)[C@@H](c3ccccc3)N2[C@@H](c2ccc(OCCOC(=O)[C@@H]3C[C@@H]4C(=O)N[C@@H](CCCC[N+](C)(C)C)C(=O)N4[C@@H]3c3ccc(O)cc3)cc2)[C@]12C(=O)Nc1ccccc12`, the composite z-score in experiment [1] is 1.05; in experiment [2], 0.415; in [3], -0.372; in experiment [5], 0.805; in [6] it was 1.3; in [7], 0.383. Also, the composite z-score in [8] was 1.24; in [9], 0.716; in [10], -0.0117. In addition, in [4], the z-score was -0.794 (inactive).

On to `COc1cc(OC)c(C(O)C2C=CC3C(=O)NC(=O)C3N2Nc2ccc(Cl)cc2Cl)cc1Br` (stereo not given), for which the composite z-score in [1] was 1.38; in experiment [2], 2.08; in experiment [3] it was 1.16; in experiment [5], 0.0245; in experiment [6] it was 0.0735; in experiment [7], -0.142. In addition, the composite z-score in experiment [8] is 0.498; in experiment [9], -0.985; in experiment [10], 0.312. Besides, the z-score in experiment [4] is 2.41 (inactive).

In the case of `O=C(NCc1ccccc1)[C@@H]1c2ccccc2C(=O)N(CC23CC4CC(CC(C4)C2)C3)[C@H]1c1ccc(CO)cc1`, the composite z-score was 1.6 in [1]; -0.654 in experiment [2]; -0.524 in experiment [3]; 0.971 in [5]; 1.31 in [6]; 0.603 in experiment [7]. Moreover, the composite z-score was 1.43 in experiment [8], 0.593 in experiment [9] and 0.147 in [10]. The z-score in experiment [4] was 0.152 (inactive).

For the compound `Cc1ccc(C(C)CC(O)C2C=CC3C(=O)N(c4ccccc4)C(=O)C3N2Nc2ccc([N+](=O)[O-])cc2)o1` (stereo not given), the composite z-score in experiment [1] was 0.883; in experiment [2] it was -0.199; in [3], 0.904; in [5], 0.938; in experiment [6] it was 1.27; in experiment [7], 0.152. For the same compound, the composite z-score in experiment [8] turned out to be 0.904; in experiment [9], 0.0201; in experiment [10], 0.77. Further, in [4], the z-score is 0.907 (inactive).

As to `CC1(C)[C@@H]2CC(C(O)C3C=CC4C(=O)N(c5ccccc5)C(=O)C4N3Nc3ccccc3)=C[C@H]1C2` (stereo not given in full), the composite z-score in [1] was 0.576; in experiment [2], 0.592; in experiment [3], 0.663; in experiment [5], 0.104; in experiment [6] it was 0.33; in experiment [7], -0.316. The results for the composite z-score in experiment [8], in experiment [9] and in [10] were 0.114, 0.011 and 1.2, respectively. Besides, the z-score in experiment [4] was 0.99 (inactive).

For the compound `C=CCC(OC(C)=O)[C@@H]1[C@@H](N(Cc2ccc(-c3cccc(C(F)(F)F)c3)o2)C(=O)c2ccc(-c3ccccc3)cc2)c2cc(OCCCO)ccc2N1C(=O)c1ccc(-c2ccccc2)cc1` (stereo not given in full), the composite z-score is -0.285 in [1]; 0.31 in experiment [2]; 0.543 in experiment [3]; 0.269 in experiment [5]; -0.754 in [6]; -0.327 in experiment [7]. The composite z-score in experiment [8] is 0.104; in experiment [9], -0.0545; in experiment [10], 1.32. The z-score in experiment [4] is 0.196 (inactive).

For the compound `CCCCC=C[C@@H](NC(=O)Oc1cccc(C(F)(F)F)c1)c1ccccc1`, the composite z-score is 0.495 in [1]; 1.45 in experiment [2]; 0.879 in [3]; 1.09 in experiment [5]; 0.992 in [6]; 0.185 in experiment [7]. For the same compound, the composite z-score in experiment [8] is 0.719; in experiment [9], -0.432; in experiment [10] it was 1.16. Also, in experiment [4], the z-score is -1.75 (inactive).

As to `C=CCNC(=O)[C@H]1[C@@H]2C(=O)O[C@@H](c3ccccc3)[C@@H](c3ccccc3)N2[C@@H](c2ccc(O)cc2)[C@]12C(=O)N(C(=O)OCCOC)c1ccc(C#CCNC(N)=O)cc12`, the composite z-score in experiment [1] came to 0.867; in experiment [2], 0.297; in [3] it was 0.537; in [5], 0.855; in experiment [6] it was 1.11; in experiment [7], 0.157. In addition, the composite z-score turned out to be 0.999 in experiment [8], 0.936 in [9] and 0.969 in [10]. Moreover, in experiment [4], the z-score is 0.481 (inactive).

For the compound `C=CCNC(=O)[C@@H]1[C@H]2C(=O)O[C@H](c3ccccc3)[C@H](c3ccccc3)N2[C@H](c2ccccc2OCCO)[C@@]12C(=O)N(C(=O)OCCOC)c1ccc(C#CCNC(N)=O)cc12`, the composite z-score in experiment [1] came out at 1.43; in experiment [2], 0.0834; in [3], 0.447; in [5], 0.738; in experiment [6], 0.581; in [7], 0.444. Also, the figures for the composite z-score in [8], in experiment [9] and in experiment [10] were 0.921, -0.0253 and 0.38, respectively. Also, the z-score in experiment [4] was -0.938 (inactive).

With `C=C(C)C1C(=C)CN([C@H](CO)c2ccccc2)C1=O` (stereo not given in full), the composite z-score in [1] is 1.35; in experiment [2], -0.172; in experiment [3], 0.22; in [5] it was -0.0267; in experiment [6], -0.599; in [7] it was -0.476. For the same compound, the composite z-score in [8] was -0.0684; in [9], -0.153; in experiment [10], 1.36. Moreover, in [4], the z-score is -0.622 (inactive).

In the case of `O=C(C1N=C(c2ccc(OCCCO)cc2)N(c2ccccc2)O1)N1CCOCC1` (stereo not given), the composite z-score came to 0.298 in experiment [1]; 0.56 in experiment [2]; 0.538 in [3]; 1.46 in [5]; 1.3 in experiment [6]; 0.0096 in experiment [7]. Further, the composite z-score stood at 0.695 in [8], 0.858 in [9] and 0.315 in experiment [10]. The z-score in experiment [4] is -0.799 (inactive).

In the case of `COc1ccc([Si](C)(C)[C@@H]2[C@@H](CCO)O[C@]3(C(=O)N(Cc4ccc(N5C(=O)COc6ccccc65)cc4)c4ccccc43)[C@H]2C)cc1`, the composite z-score in experiment [1] was found to be 1.31; in experiment [2] it was 0.146; in experiment [3], 0.147; in [5], 0.808; in experiment [6], 0.522; in [7], 0.334. Further, the values for the composite z-score in experiment [8], in [9] and in [10] were 0.469, 0.129 and 0.678, respectively. The z-score in experiment [4] is -1.68 (inactive).
